From PubChem BioAssay (EPA / NIEHS)
Records with an inconclusive call do not appear. A structure can be active in one record and inactive in another. Calls of active or inactive are those of the source. How the source made its calls: active means hit-call score of the fitted dose curve at least 0.9, where 1 is the maximum; inconclusive means response in the unintended direction; inactive means score below 0.9.

target: bovine Estrogen Receptor (ER), ESR1 (gene 407238) (UniProt P49884); assay: NVS_NR_bER: NovaScreen (NVS) Nuclear Receptor Binding Assay for bovine Estrogen Receptor (ER) (AID 2283345);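 further: actives lower the bound radioligand count which means they displace the ER ligand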
Procedure, shortened: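 Cell-free radioligand binding with receptor from bovine uterine membranes, read by scintillation counting 18 h after dosing. Loss of specific binding was scored against DMSO; primary screen at 25 uM in duplicate, actives then run as concentration series.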

Sequence of bovine Estrogen Receptor (ER), ESR1 (gene 407238) (P49884 whole entry, looked up): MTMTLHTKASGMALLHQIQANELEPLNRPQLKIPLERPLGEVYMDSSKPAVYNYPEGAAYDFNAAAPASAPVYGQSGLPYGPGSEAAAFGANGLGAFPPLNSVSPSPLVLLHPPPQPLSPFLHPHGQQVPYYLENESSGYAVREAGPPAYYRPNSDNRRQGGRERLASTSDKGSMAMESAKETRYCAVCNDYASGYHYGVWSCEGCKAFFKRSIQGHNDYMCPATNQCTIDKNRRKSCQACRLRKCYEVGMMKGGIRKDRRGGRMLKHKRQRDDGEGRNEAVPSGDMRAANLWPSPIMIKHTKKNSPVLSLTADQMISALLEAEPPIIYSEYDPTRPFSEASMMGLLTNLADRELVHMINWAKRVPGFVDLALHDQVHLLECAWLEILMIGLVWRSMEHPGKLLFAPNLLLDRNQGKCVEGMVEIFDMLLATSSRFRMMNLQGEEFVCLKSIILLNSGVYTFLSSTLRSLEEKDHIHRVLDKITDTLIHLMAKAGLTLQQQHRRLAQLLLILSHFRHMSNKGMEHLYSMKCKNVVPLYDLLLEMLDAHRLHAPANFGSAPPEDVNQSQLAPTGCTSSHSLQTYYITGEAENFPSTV

Compound	outcome	AC50
CCCCCCCCN(C)CCCCCCCC	inactive	–
C[C@]12CC[C@@H]3c4ccc(O)cc4CC[C@H]3[C@@H]1CCC2=O	inactive	–
COc1cc(C(=O)NC2CCN(C)CC2)ccc1Nc1ncc2c(n1)N(C1CCCC1)CC(F)(F)C(=O)N2C	inactive	–
Cc1c2ccccc2c(C)c2c1ccc1ccccc12	inactive	–
CN(C)c1ccc(C(=C2C=CC(=[N+](C)C)C=C2)c2ccc(N(C)C)cc2)cc1	inactive	–
CN1C(=O)N(c2ccccc2Br)Cc2cnc(Nc3ccc4c(c3)OCC(CO)O4)nc21 (stereo not drawn)	–	0.447 µM (active)
CC(C)(c1cc(Br)c(O)c(Br)c1)c1cc(Br)c(O)c(Br)c1	inactive	–
CCCCCCCCOC(=O)c1cc(O)c(O)c(O)c1	–	36.7 µM (active)
c1ccc(C[n+]2cccc3ccccc32)cc1	inactive	–
CC(C)(C)c1cc(/C=C2\SC(N)=NC2=O)cc(C(C)(C)C)c1O	inactive	–
CCCCCc1ccc(N)cc1	inactive	–
CCN(Cc1cccnc1)C(=O)c1cccc(Cl)c1[C@]1(C)C(=O)N(Cc2ccc(OC)cc2OC)c2ccc(Cl)cc21	inactive	–

target: chimpanzee Androgen Receptor (AR), AR (gene 747460) (UniProt O97775); assay: NVS_NR_cAR: NovaScreen (NVS) Nuclear Receptor Binding Assay for chimpanzee Androgen Receptor (AR) (AID 2283346);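 further: radioligand displacement from AR measured by scintillation counting in a cell-free assay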
Procedure, shortened: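 Cell-free radioligand displacement using receptor protein extracted from Sf9/Sf21 cells; bound radioligand measured by scintillation counting 72 hours after chemical dosing. Loss of signal versus DMSO baseline indicates binding; primary screen single-concentration in duplicate at 25 uM, actives followed in concentration series.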

Sequence of chimpanzee Androgen Receptor (AR), AR (gene 747460) (O97775 whole entry, looked up): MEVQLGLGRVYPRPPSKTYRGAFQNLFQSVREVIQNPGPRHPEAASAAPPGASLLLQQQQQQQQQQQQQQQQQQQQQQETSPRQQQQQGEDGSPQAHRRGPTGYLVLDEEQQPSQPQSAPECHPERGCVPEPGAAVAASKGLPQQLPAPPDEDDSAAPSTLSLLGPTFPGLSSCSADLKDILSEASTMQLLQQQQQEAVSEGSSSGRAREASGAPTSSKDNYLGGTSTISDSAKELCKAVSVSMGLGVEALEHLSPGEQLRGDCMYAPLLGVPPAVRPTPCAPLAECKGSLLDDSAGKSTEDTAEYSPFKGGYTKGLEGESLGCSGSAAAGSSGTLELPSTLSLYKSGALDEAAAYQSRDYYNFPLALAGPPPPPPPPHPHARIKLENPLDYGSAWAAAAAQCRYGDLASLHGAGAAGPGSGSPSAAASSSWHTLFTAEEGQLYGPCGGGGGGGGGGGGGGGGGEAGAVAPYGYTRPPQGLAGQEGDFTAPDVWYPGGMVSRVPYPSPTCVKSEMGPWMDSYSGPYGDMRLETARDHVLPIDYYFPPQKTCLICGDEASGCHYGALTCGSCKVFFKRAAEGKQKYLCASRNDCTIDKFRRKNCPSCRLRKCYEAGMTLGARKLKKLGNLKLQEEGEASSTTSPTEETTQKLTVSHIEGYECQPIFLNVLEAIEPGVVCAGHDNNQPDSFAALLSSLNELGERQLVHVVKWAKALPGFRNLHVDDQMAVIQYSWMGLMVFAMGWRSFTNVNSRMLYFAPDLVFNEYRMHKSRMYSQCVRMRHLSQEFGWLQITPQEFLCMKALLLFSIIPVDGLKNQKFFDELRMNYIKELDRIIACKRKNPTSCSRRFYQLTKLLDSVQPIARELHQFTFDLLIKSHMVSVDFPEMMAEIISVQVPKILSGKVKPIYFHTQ

Compound	AC50	outcome
C[C@]12CC[C@@H]3c4ccc(O)cc4CC[C@H]3[C@@H]1CCC2=O	0.472 µM (active)	inactive
Cc1c2ccccc2c(C)c2c1ccc1ccccc12	–	inactive
COc1ccc2cc(S(=O)(=O)N[C@H](CC(=O)N[C@H](Cc3ccc(CN4[C@H](C)CCC[C@@H]4C)cc3)C(=O)N(C)C(C)C)c3ccc4c(c3)OCO4)ccc2c1	10.8 µM (active)	–
CN(C)c1ccc(C(=C2C=CC(=[N+](C)C)C=C2)c2ccc(N(C)C)cc2)cc1	17.7 µM (active)	–
CCCCOC(=O)c1ccc(O)cc1	–	inactive
NCc1cccc(C2CCN(C(=O)c3ccc(C#Cc4ccccc4F)o3)CC2)c1	32.6 µM (active)	–
CCN(CC)C(=O)c1cc(S(=O)(=O)Cc2ccccc2)c(N2CCC(c3ccccc3)CC2)cc1N(CC)CCN(C)C	12.6 µM (active)	–
CN1C(=O)N(c2ccccc2Br)Cc2cnc(Nc3ccc4c(c3)OCC(CO)O4)nc21 (stereo not drawn)	–	inactive
CCOC(=O)O[C@H](C)OC(=O)c1ccc2c(c1)cc(C(=O)NC1CCN(C(C)C)CC1)n2Cc1cc(-c2ccc(Cl)s2)on1	17.8 µM (active)	–
CN(C)C(=O)C1(N2CCCCC2)CCN(CC[C@@]2(c3ccc(Cl)c(Cl)c3)CN(C(=O)c3ccccc3)CCO2)CC1	13.9 µM (active)	–
Cc1oc2c(NC(=O)c3c(Cl)cccc3Cl)cccc2c1C(C)(C)O	–	inactive
CC(C)(C)c1cc(/C=C2\SC(N)=NC2=O)cc(C(C)(C)C)c1O	33.9 µM (active)	–
CCCCCc1ccc(N)cc1	–	inactive
CC/C(=C(/CC)c1ccc(O)cc1)c1ccc(O)cc1	12.6 µM (active)	inactive
CCN(Cc1cccnc1)C(=O)c1cccc(Cl)c1[C@]1(C)C(=O)N(Cc2ccc(OC)cc2OC)c2ccc(Cl)cc21	18.3 µM (active)	–

target: Estrogen receptor (Homo sapiens) (UniProt P03372); assay: NVS_NR_hER: NovaScreen (NVS) Nuclear Receptor Binding Assay for human Estrogen Receptor (ER) (AID 2283348)
Procedure, shortened: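 Radiodetection of ligand displacement in a lysate-based, cell-free format using MCF7 extracts, read at 18 hours. Duplicate 25 uM primary testing, then concentration series for actives.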

Sequence of Estrogen receptor (Homo sapiens) (P03372 whole entry, looked up, the tested form may be a part): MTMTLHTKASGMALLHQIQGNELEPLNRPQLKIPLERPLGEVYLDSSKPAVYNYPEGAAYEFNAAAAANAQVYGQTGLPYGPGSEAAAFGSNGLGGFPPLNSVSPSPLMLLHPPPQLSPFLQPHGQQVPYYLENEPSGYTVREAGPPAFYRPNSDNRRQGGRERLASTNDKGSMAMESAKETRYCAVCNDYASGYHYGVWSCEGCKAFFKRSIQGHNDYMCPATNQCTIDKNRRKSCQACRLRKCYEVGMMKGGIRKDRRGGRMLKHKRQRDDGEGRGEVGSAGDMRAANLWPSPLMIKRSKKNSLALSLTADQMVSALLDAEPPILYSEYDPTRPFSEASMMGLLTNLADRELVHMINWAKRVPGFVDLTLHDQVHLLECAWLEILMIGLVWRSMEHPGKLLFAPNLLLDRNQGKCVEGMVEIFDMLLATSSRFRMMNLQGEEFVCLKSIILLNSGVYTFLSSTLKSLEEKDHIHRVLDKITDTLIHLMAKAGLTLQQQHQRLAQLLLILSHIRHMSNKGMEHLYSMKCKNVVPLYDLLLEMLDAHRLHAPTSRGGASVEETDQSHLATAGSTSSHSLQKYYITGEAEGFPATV

Compound	outcome	AC50
CCCCCCCCN(C)CCCCCCCC	inactive	–
Cc1cc(F)ccc1-c1cc(N2CC[C@@H](O)[C@H]2CO)ncc1N(C)C(=O)C(C)(C)c1cc(C(F)(F)F)cc(C(F)(F)F)c1	inactive	–
Cc1c2ccccc2c(C)c2c1ccc1ccccc12	inactive	–
CN(C)c1ccc(C(=C2C=CC(=[N+](C)C)C=C2)c2ccc(N(C)C)cc2)cc1	inactive	–
NCc1cccc(C2CCN(C(=O)c3ccc(C#Cc4ccccc4F)o3)CC2)c1	inactive	–
CCOC(=O)O[C@H](C)OC(=O)c1ccc2c(c1)cc(C(=O)NC1CCN(C(C)C)CC1)n2Cc1cc(-c2ccc(Cl)s2)on1	inactive	–
CN(C)C(=O)C1(N2CCCCC2)CCN(CC[C@@]2(c3ccc(Cl)c(Cl)c3)CN(C(=O)c3ccccc3)CCO2)CC1	inactive	–
CCCCCCCCOC(=O)c1cc(O)c(O)c(O)c1	inactive	–
Cc1oc2c(NC(=O)c3c(Cl)cccc3Cl)cccc2c1C(C)(C)O	–	13.6 µM (active)
CC(C)(C)c1cc(/C=C2\SC(N)=NC2=O)cc(C(C)(C)C)c1O	inactive	–
CN(C[C@@H](CC[N+]12CCC(C3CCCCC3)(CC1)CC2)c1ccc(Cl)c(Cl)c1)C(=O)c1cc(C(F)(F)F)cc(C(F)(F)F)c1	–	33 µM (active)
CCCCCc1ccc(N)cc1	inactive	–
CCN(Cc1cccnc1)C(=O)c1cccc(Cl)c1[C@]1(C)C(=O)N(Cc2ccc(OC)cc2OC)c2ccc(Cl)cc21	–	7.99 µM (active)

target: Estrogen receptor (Homo sapiens) (UniProt P03372); assay: OT_ER_ERaERa_1440: Odyssey Thera (OT) 24-hour HEK293T Protein-Complementation Assay for Estrogen Receptor-alpha/-alpha Homodimer (AID 2283349);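 further: hits raise fluorescence above DMSO for agonists and antagonists alike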
Procedure, shortened: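 Stably transfected HEK293T; ERα LBD homodimer PCA. 24 h dosing, fluorescence intensity read, gain-of-signal vs DMSO.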

Compound	outcome	AC50
CCCCCCCCN(C)CCCCCCCC	inactive	–
CC(C)(C)c1csc(-c2cc3cc(OCc4ccccc4CC(=O)O)ccc3o2)n1	inactive	–
COc1cc(C(=O)NC2CCN(C)CC2)ccc1Nc1ncc2c(n1)N(C1CCCC1)CC(F)(F)C(=O)N2C	–	2.24 µM (active)
Cc1cc(F)ccc1-c1cc(N2CC[C@@H](O)[C@H]2CO)ncc1N(C)C(=O)C(C)(C)c1cc(C(F)(F)F)cc(C(F)(F)F)c1	inactive	–
CC(=O)N1CCN(c2ccc(OC[C@H]3CO[C@](Cn4ccnc4)(c4ccc(Cl)cc4Cl)O3)cc2)CC1	inactive	–
Cc1c2ccccc2c(C)c2c1ccc1ccccc12	inactive	–
COc1ccc2cc(S(=O)(=O)N[C@H](CC(=O)N[C@H](Cc3ccc(CN4[C@H](C)CCC[C@@H]4C)cc3)C(=O)N(C)C(C)C)c3ccc4c(c3)OCO4)ccc2c1	inactive	–
CN(C)c1ccc(C(=C2C=CC(=[N+](C)C)C=C2)c2ccc(N(C)C)cc2)cc1	inactive	–
Clc1cc(Cl)c2c(c1)N=C1CCCCCN1C2	inactive	–
NCc1cccc(C2CCN(C(=O)c3ccc(C#Cc4ccccc4F)o3)CC2)c1	inactive	–
CCN(CC)C(=O)c1cc(S(=O)(=O)Cc2ccccc2)c(N2CCC(c3ccccc3)CC2)cc1N(CC)CCN(C)C	inactive	–
Cc1occc1C(=O)Nc1ccc(C(=O)N2CCC(F)(F)/C(=C\C(=O)N3CCC(N4CCCCC4)CC3)c3ccccc32)cc1	inactive	–
CN1C(=O)N(c2ccccc2Br)Cc2cnc(Nc3ccc4c(c3)OCC(CO)O4)nc21 (stereo not drawn)	inactive	–
COc1cccc([C@H](O)C2CCN(CCc3ccc(F)cc3)CC2)c1OC	inactive	–
O=C1c2ccccc2C(=O)N1CCc1noc(-c2ccc(CN3CCCCCC3)s2)n1	inactive	–
CC1=CC(=O)/C(=C(/C)O)C(=O)O1	inactive	–
CCOC(=O)O[C@H](C)OC(=O)c1ccc2c(c1)cc(C(=O)NC1CCN(C(C)C)CC1)n2Cc1cc(-c2ccc(Cl)s2)on1	inactive	–
CN(C)C(=O)C1(N2CCCCC2)CCN(CC[C@@]2(c3ccc(Cl)c(Cl)c3)CN(C(=O)c3ccccc3)CCO2)CC1	inactive	–
Cc1ccc2oc(CN(Cc3ccccc3)C(=O)Nc3c(F)cc(F)cc3F)c(-c3ccc(Cl)cc3)c2c1	inactive	–
CCCCCCCCOC(=O)c1cc(O)c(O)c(O)c1	–	14.4 µM (active)
Cc1oc2c(NC(=O)c3c(Cl)cccc3Cl)cccc2c1C(C)(C)O	inactive	–
c1ccc(C[n+]2cccc3ccccc32)cc1	inactive	–
CC(C)(C)c1cc(/C=C2\SC(N)=NC2=O)cc(C(C)(C)C)c1O	inactive	–
CN(C[C@@H](CC[N+]12CCC(C3CCCCC3)(CC1)CC2)c1ccc(Cl)c(Cl)c1)C(=O)c1cc(C(F)(F)F)cc(C(F)(F)F)c1	inactive	–
CCCCCc1ccc(N)cc1	inactive	–
CCN(Cc1cccnc1)C(=O)c1cccc(Cl)c1[C@]1(C)C(=O)N(Cc2ccc(OC)cc2OC)c2ccc(Cl)cc21	inactive	–
